Drawing on PubChem BioAssay (EPA / NIEHS), this text covers AC50 and outcome for 40 molecules.

Results filed as inconclusive are left out. Activity calls are given as the source filed them. Rule for the calls: active = hit-call score of the fitted dose curve at least 0.9, where 1 is the maximum; inconclusive = response in the unintended direction; inactive = score below 0.9.

Read-out in this experiment: xenobiotic metabolism (CYP1A1), CYP1A1 (gene 1543)
In words: CLD_CYP1A1_6hr: CellzDirect (CLD) Gene Expression Assay for xenobiotic metabolism (CYP1A1) at 6 hours (AID 2283661).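 For AC50: potency for transcript induction above DMSO vehicle baseline.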 The method, then:
CLD_6hr is a cell-based, multiplexed-readout assay that uses hepatocyte, a human liver primary cell, with measurements taken at 6 hours after chemical dosing in a 96-well plate.CLD_CYP1A1_6hr is one of 16 assay component(s) measured or calculated from the CLD_6hr assay. It is designed to make measurements of mRNA induction, a form of inducible reporter, as detected with chemiluminescence signals by Quantitative Nuclease Protection Assay (qNPA) technology.Data from the assay component CLD_CYP1A1_6hr was analyzed at the endpoint, CLD_CYP1A1_6hr, in the positive analysis fitting direction relative to DMSO as the negative control and baseline of activity. Using a type of inducible reporter, gain-of-signal activity can be used to understand changes in the reporter gene as they relate to the gene CYP1A1. Furthermore, this assay endpoint can be referred to as a primary readout. To generalize the intended target to other relatable targets, this assay endpoint is annotated to the cyp intended target family, where subfamily is xenobiotic metabolism.
Human hepatocyte cultures were treated daily for two consecutive days with fresh dosing solutions containing appropriate concentrations of the 320 ToxCast chemicals (chemical identities were blinded to CellzDirect and other ToxCast collaborators), vehicle control (0.2% DMSO), and positive control inducers as summarized in Table 1. Due to the large number of treatment groups and chemicals examined, the ToxCast chemicals were divided into two groups (spanning two independent cultures of hepatocytes from separate donor preparations (Hu778: ToxCast plates 1 and 2; Hu776: ToxCast plates 3 and 4). Each preparation of human hepatocyte cultures was treated with respective vehicle control, medium only control, set of six positive controls/reference chemicals for the five hepatic receptor pathways, and a subset of eight of the ToxCast chemicals (indoxacarb, pyrithiobac-sodium, norflurazon, cyhalofop-butyl, methomyl, thiram, acetochlor, and propiconazole). These replicate data, coupled with internal replicates designed within the blinded ToxCast chemical library, provided additional data to evaluate interindividual differences between hepatocyte preparations and their potential impact on chemical profiles.Cell morphology and integrity were evaluated using phase-contrast microscopy as an indicator of hepatocyte cell health (Tyson & Green, 1987). Cultures for each treatment group (i.e., media, vehicle [0.2% DMSO], positive control inducers [multiple concentrations], and the ToxCast chemicals [multiple concentrations]) were observed and cell morphology was assessed relative to vehicle control cultures at each harvest time point (0, 6, 24, or 48 h). […] Images were evaluated at the conclusion of the study to assess changes in cell integrity and account for the effects of chemical exposure on uncharacteristic changes in concentration-dependent gene expression profiles. The results from these determinations of apparent cytotoxicity were annotated (yes/no) alongside the corresponding qNPA data for reference.At the conclusion of each treatment period, hepatocyte cultures (96-well) were washed with 1 volume of HBSS, lysed by addition of 25 ul ArrayPlate lysis buffer (HTG, Tucson, AZ), and 70 ul/well of Denaturation Oil, denatured by incubation at 95C for 10 min, and frozen at approximately -70C until analysis by nuclease protection assay (qNPA) (Roberts et al., 2007). For qNPA analysis, cell lysates were thawed at 50C for approximately 30 min, qNPA probes were added, and samples were incubated at 95C for 10 min to begin the detection process by denaturing the target RNA, dissociating the duplexes and secondary structure hybridization. At the conclusion of the hybridization period, S1 nuclease reagent was added to each sample to digest all nonprotected nucleotides at 50C for 60-90 min. […]
`CSC(=O)c1cccc2nnsc12`: the AC50 was 20 µM (active). Take `CN(C)C(=O)Nc1ccc(Cl)c(Cl)c1`: the AC50 is 3.97 µM (active). As to `COc1nc(C)nc(NC(=O)NS(=O)(=O)c2ccccc2OCCCl)n1`, the molecule was called inactive. `CC(C)(C)[C@@H](O)[C@@H](Cc1ccc(Cl)cc1)n1cncn1`: the AC50 is 1.9 µM (active).

Regarding `COC(=O)c1c(Cl)nn(C)c1S(=O)(=O)NC(=O)Nc1nc(OC)cc(OC)n1`, the AC50 was 0.696 µM (active). Same read-out and setting: with `CC(C)(c1ccc(O)cc1)c1ccc(O)cc1` the figure was 0.00719 µM (active). On to `CCCCCOC(=O)COc1cc(N2C(=O)C3=C(CCCC3)C2=O)c(F)cc1Cl`, for which the AC50 is 20 µM (active). For the molecule `CCCCC(CC)COC(=O)c1ccccc1C(=O)O` (stereo not given), the half-maximal activity concentration (AC50) was 0.0637 µM (active).

Turning to `COc1c(Cl)ccc(Cl)c1C(=O)O`, the molecule was called inactive.

Consider `c1ccc(Nc2ccccc2)cc1`, for which the AC50 was 3.97 µM (active). Take `CCC(O)=C1C(=O)CC(C(=O)O)CC1=O` (stereo not given): the call was inactive. In the case of `CCCCCCC(C)OC(=O)COc1nc(F)c(Cl)c(N)c1Cl` (stereo not given), the call was inactive. As to `c1ccc2[nH]c(-c3cscn3)nc2c1`, the AC50 was 3.15 µM (active). As for `Oc1ccc(C(c2ccc(O)cc2)C(Cl)(Cl)Cl)cc1`, the concentration at half-maximal activity (AC50) was 0.0522 µM (active). Same read-out and setting: with `CCCCOCCOCCOCc1cc2c(cc1CCC)OCO2` the figure was 4.17 µM (active). Consider `CCCCOC(=O)C(C)Oc1ccc(Oc2ccc(C(F)(F)F)cn2)cc1` (stereo not given), for which the molecule was classed as inactive. With `CCOC(=O)C(C)Oc1ccc(Oc2nc3ccc(Cl)cc3o2)cc1` (stereo not given), the molecule was called inactive. With `CC1(C)C(C=C(Cl)Cl)C1C(=O)OCc1cccc(Oc2ccccc2)c1` (stereo not given), the result was inactive.

For `COC(=O)c1ccc(I)cc1S(=O)(=O)NC(=O)Nc1nc(C)nc(OC)n1`, the result was inactive.

Regarding `COC(=O)c1ccc(CNS(C)(=O)=O)cc1S(=O)(=O)NC(=O)Nc1nc(OC)cc(OC)n1`, the result was inactive. Regarding `C=CCOC(Cn1ccnc1)c1ccc(Cl)cc1Cl` (stereo not given), the AC50 is 0.0861 µM (active). For the molecule `COC(=O)c1ccccc1S(=O)(=O)NC(=O)Nc1nc(OC(F)F)cc(OC(F)F)n1`, the call was inactive.

Take `CCNc1nc(N)nc(Cl)n1`: the molecule was classed as inactive. On to `CCOC(=O)COc1cc(-n2ncc(C(F)(F)F)c(C)c2=O)c(F)cc1Cl`, for which the outcome was inactive. For the molecule `CCOC(=O)[C@H](C)Oc1ccc(Oc2nc3ccc(Cl)cc3o2)cc1`, the AC50 was 3.97 µM (active). For `S=C(S)NCCNC(=S)S.[Mn+2].[S-]C([S-])=NCCN=C([S-])[S-].[Zn+2]`, the AC50 was 1.45 µM (active). Turning to `CCC(C)OC(=O)N1CCCCC1CCO` (stereo not given), the outcome was inactive. Still for that read-out and setting: as for `CCCOC(=O)NCCCN(C)C`, the entry is “inactive”. With `O=C(Nc1ccc([N+](=O)[O-])cc1Cl)c1cc(Cl)ccc1O`, the AC50 was 0.218 µM (active).

Consider `N#CSCSc1nc2ccccc2s1`, for which the call was inactive. Take `COC(=O)CSc1cc(N=c2sc(=O)n3n2CCCC3)c(F)cc1Cl`: the concentration at half-maximal activity (AC50) is 2.66 µM (active). Turning to `COC(=O)c1cccc(C)c1S(=O)(=O)NC(=O)Nc1nc(OCC(F)(F)F)nc(N(C)C)n1`, the AC50 was 5.2 µM (active). As to `CCCN(CCC)C(=O)SCC`, the molecule was called inactive. Regarding `CCSC(=O)N(CC(C)C)CC(C)C`, the molecule was called inactive.

Consider `CCN(Cc1c(F)cccc1Cl)c1c([N+](=O)[O-])cc(C(F)(F)F)cc1[N+](=O)[O-]`, for which the half-maximal activity concentration (AC50) was 1.9 µM (active). `CCCCOC(=O)[C@@H](C)Oc1ccc(Oc2ccc(C(F)(F)F)cn2)cc1`: the AC50 is 20 µM (active). With `CCCN(CCC)c1c([N+](=O)[O-])cc(C(F)(F)F)c(N)c1[N+](=O)[O-]`, the AC50 was 3 µM (active). In the case of `CCCCC(CC)CN1C(=O)C2C3C=CC(C3)C2C1=O` (stereo not given), the half-maximal activity concentration (AC50) was 6.62 µM (active). On to `CCN(CC)C(=O)c1cccc(C)c1`, for which the call was inactive.

For `CCOC(=O)NCCOc1ccc(Oc2ccccc2)cc1`, the molecule was called inactive.

In general, AC50 refers to the concentration at which the activity in the assay is half-maximal.
